The full list was thinned out, with the strongest signals kept by preference.
Assays:
Assay in all cases: glycan array binding signal (z-score within array); higher = stronger binding
Settings in all cases: glycan notation: IUPAC condensed, linker removed
[1] = target: Fuc(a1-2)Gal(b1-3)GlcNAc(b1-2)Man(a1-3)[Fuc(a1-2)Gal(b1-3)GlcNAc(b1-2)Man(a1-6)]Man(b1-4)GlcNAc(b1-4)[Fuc(a1-6)]GlcNAc
Method in brief: (§1)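 The Consortium for Functional Glycomics database supplied 3228 glycan arrays, of which those lacking an available protein sequence were dropped. The binding signal, a within-array Z-score, was averaged across arrays of the same protein sequence and across linkers. Negative scores can be read as non-binding.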

[2] = target: Fuc(a1-2)Gal(b1-3)[Fuc(a1-4)]GlcNAc
Method in brief: as §1

[3] = target: Fuc(a1-2)Gal(b1-3)[Fuc(a1-4)]GlcNAc(b1-2)Man(a1-3)[Fuc(a1-2)Gal(b1-3)[Fuc(a1-4)]GlcNAc(b1-2)Man(a1-3)]Man(b1-4)GlcNAc(b1-4)GlcNAc
Method in brief: as §1

[4] = target: Fuc(a1-2)Gal(b1-3)[Fuc(a1-4)]GlcNAc(b1-2)Man(a1-3)[Fuc(a1-2)Gal(b1-3)[Fuc(a1-4)]GlcNAc(b1-2)Man(a1-6)]Man(b1-4)GlcNAc(b1-4)[Fuc(a1-6)]GlcNAc(b1-4)[Fuc(a1-6)]GlcNAc
Method in brief: as §1

[5] = target: Fuc(a1-2)Gal(b1-4)GlcNAc(b1-2)Man(a1-3)[Fuc(a1-2)Gal(b1-4)GlcNAc(b1-2)Man(a1-6)]Man(b1-4)GlcNAc(b1-4)[Fuc(a1-6)]GlcNAc
Method in brief: as §1

[6] = target: Fuc(a1-2)Gal(b1-4)GlcNAc(b1-3)Gal(b1-4)GlcNAc(b1-2)Man(a1-3)[Fuc(a1-2)Gal(b1-4)GlcNAc(b1-3)Gal(b1-4)GlcNAc(b1-2)Man(a1-6)]Man(b1-4)GlcNAc(b1-4)GlcNAc
Method in brief: as §1

[7] = target: Fuc(a1-2)Gal(b1-4)[Fuc(a1-3)]GlcNAc
Method in brief: as §1

[8] = target: Fuc(a1-2)Gal3S(b1-4)GlcNAc
Method in brief: as §1

[9] = target: Fuc(a1-2)Gal6S(b1-3)GlcNAc6S
Method in brief: as §1

[10] = target: Fuc(a1-2)Gal6S(b1-4)Glc6S
Method in brief: as §1

[11] = target: Fuc(a1-2)[GalNAc(a1-3)]Gal(b1-3)GalNAc(a1-3)[Fuc(a1-2)]Gal(b1-4)GlcNAc
Method in brief: as §1

[12] = target: Fuc(a1-2)[GalNAc(a1-3)]Gal(b1-3)GalNAc(b1-3)Gal(a1-4)Gal(b1-4)Glc
Method in brief: as §1

[13] = target: Fuc(a1-3)[Gal(b1-4)]GlcNAc(b1-6)GalNAc
Method in brief: as §1

[14] = target: Fuc(a1-3)[Gal(b1-4)]GlcNAc6S
Method in brief: as §1

[15] = target: Gal(a1-2)Gal
Method in brief: as §1

[16] = target: Gal(a1-3)Gal(b1-3)GlcNAc(b1-2)Man(a1-3)[Gal(a1-3)Gal(b1-3)GlcNAc(b1-2)Man(a1-6)]Man(b1-4)GlcNAc(b1-4)GlcNAc
Method in brief: as §1

[17] = target: Gal(a1-3)Gal(b1-3)GlcNAc(b1-6)GalNAc
Method in brief: as §1

[18] = target: Gal(a1-3)Gal(b1-4)[Fuc(a1-3)]GlcNAc(b1-2)Man(a1-3)[Gal(a1-3)Gal(b1-4)[Fuc(a1-3)]GlcNAc(b1-2)Man(a1-6)]Man(b1-4)GlcNAc(b1-4)GlcNAc
Method in brief: as §1

[19] = target: Gal(a1-4)Gal(b1-3)GlcNAc(b1-2)Man(a1-3)[Gal(a1-4)Gal(b1-3)GlcNAc(b1-2)Man(a1-6)]Man(b1-4)GlcNAc(b1-4)GlcNAc
Method in brief: as §1

[20] = target: Gal(a1-4)Gal(b1-4)GlcNAc(b1-3)Gal(b1-4)Glc
Method in brief: as §1

[21] = target: Gal(b1-3)[Fuc(a1-4)]GlcNAc(b1-2)Man(a1-3)[Gal(b1-3)[Fuc(a1-4)]GlcNAc(b1-2)Man(a1-6)]Man(b1-4)GlcNAc(b1-4)[Fuc(a1-6)]GlcNAc
Method in brief: as §1

[22] = target: Gal(b1-3)[Neu5Ac(b2-6)]GalNAc
Method in brief: as §1

[23] = target: Gal(b1-4)GlcNAc(b1-2)Man(a1-3)[Gal(b1-4)GlcNAc(b1-2)Man(a1-6)][GlcNAc(b1-4)]Man(b1-4)GlcNAc(b1-4)[Fuc(a1-6)]GlcNAc
Method in brief: as §1

[24] = target: Gal(b1-4)GlcNAc(b1-2)[Gal(b1-4)GlcNAc(b1-6)]Man(a1-6)[Gal(b1-4)GlcNAc(b1-2)Man(a1-3)]Man(b1-4)GlcNAc(b1-4)GlcNAc
Method in brief: as §1

[25] = target: Gal(b1-4)GlcNAc(b1-3)Gal(b1-3)GalNAc
Method in brief: as §1

B1: OGAA (protein)
chain: MVQKESQATLEERESELSSNPAASAGASLEPPAAPAPGEDNPAGAGGAAVAGAAGGARRFLCGVVEGFYGRPWVMEQRKELFRRLQKWELNTYLYAPKDDYKHRMFWREMYSVEEAEQLMTLISAAREYEIEFIYAISPGLDITFSNPKEVSTLKRKLDQVSQFGCRSFALLFADIDHNMCAADKEVFSSFAHAQVSITNEIYQYLGEPETFLFCPTEYCGTFCYPNVSQSPYLRTVGEKLLPGIEVLWTGPKVVSKEIPVESIEEVSKIIKRAPVIWDNIHANDYDQKRLFLGPYKGRSTELIPRLKGVLTNPNCEFEANYVAIHTLATWYKSNMNGVRKDVVMTDSEDSTVSIQIKLENEGSDEDIETDVLYSPQMALKLALTEWLQEFGVPHQY
B1 was tested, and the “glycan array binding signal (z-score)” value [1] was 0.026, the “glycan array binding signal (z-score)” value [2] was -0.076 and the “glycan array binding signal (z-score)” value [3] was 0.285. For the same binder, the “glycan array binding signal (z-score)” value [4] was 0.251, the “glycan array binding signal (z-score)” value [5] was 0.206 and the “glycan array binding signal (z-score)” value [6] was 0.006. The “glycan array binding signal (z-score)” value [7] was -0.07, the “glycan array binding signal (z-score)” value [8] was -0.06 and the “glycan array binding signal (z-score)” value [9] was 1.74. The “glycan array binding signal (z-score)” value [10] was 0.205, the “glycan array binding signal (z-score)” value [11] was 22.9 and the “glycan array binding signal (z-score)” value [12] was 8.04. The “glycan array binding signal (z-score)” value [13] was 0.242, the “glycan array binding signal (z-score)” value [14] was -0.107 and the “glycan array binding signal (z-score)” value [15] was 0.002. The “glycan array binding signal (z-score)” value [16] was 0.031, the “glycan array binding signal (z-score)” value [17] was -0.107 and the “glycan array binding signal (z-score)” value [18] was 0.644. The “glycan array binding signal (z-score)” value [19] was -0.007, the “glycan array binding signal (z-score)” value [20] was -0.098 and the “glycan array binding signal (z-score)” value [21] was 0.357. The “glycan array binding signal (z-score)” value [22] was -0.096, the “glycan array binding signal (z-score)” value [23] was -0.009 and the “glycan array binding signal (z-score)” value [24] was -0.08. For the same binder, the “glycan array binding signal (z-score)” value [25] was -0.11.

Source: the supplement of paper PMC8728848
